Results filed as inconclusive are left out. Some compounds were tested as several samples or in several runs, with calls that do not always agree. The source made the active and inactive calls. The calls were made as follows: active = hit-call score of the fitted dose curve at least 0.9, where 1 is the maximum; inconclusive = response in the unintended direction; inactive = score below 0.9.
The compounds below were run against Bile acid receptor (Homo sapiens) (UniProt Q96RI1) (assay: ATG_FXR_TRANS: Attagene TRANS-FACTORIAL HepG2 Assay for Farnesoid X Receptor (FXR) (AID 2282979;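 also: hits raise reporter mRNA above DMSO so AC50 marks FXR activation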)). Details: HepG2 Attagene TRANS FXR-GAL4 reporter transcription.
Chain of Bile acid receptor (Homo sapiens) (Q96RI1 whole entry, looked up, the tested form may be a part): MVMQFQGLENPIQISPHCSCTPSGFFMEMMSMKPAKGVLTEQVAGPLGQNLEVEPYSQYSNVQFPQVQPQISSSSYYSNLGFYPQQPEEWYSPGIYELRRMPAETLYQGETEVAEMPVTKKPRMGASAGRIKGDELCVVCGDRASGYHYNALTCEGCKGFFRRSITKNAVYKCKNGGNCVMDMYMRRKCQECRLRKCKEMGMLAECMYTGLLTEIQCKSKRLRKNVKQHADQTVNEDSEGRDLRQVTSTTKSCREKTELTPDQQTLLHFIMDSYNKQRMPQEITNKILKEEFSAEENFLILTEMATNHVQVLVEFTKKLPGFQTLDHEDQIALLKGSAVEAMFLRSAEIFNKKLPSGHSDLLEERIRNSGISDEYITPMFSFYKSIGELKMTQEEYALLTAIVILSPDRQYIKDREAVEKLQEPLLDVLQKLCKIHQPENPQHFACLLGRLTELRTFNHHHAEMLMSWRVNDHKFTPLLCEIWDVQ
Method: ATG_TRANS is a cell-based, multiplexed-readout assay that uses HepG2, a human liver cell line, with measurements taken at 24 hours after chemical dosing in a 24-well plate.ATG_FXR_TRANS is one of 30 assay component(s) measured or calculated from the ATG_TRANS assay. It is designed to make measurements of mRNA induction, a form of inducible reporter, as detected with fluorescence intensity signals by Reverse transcription polymerase chain reaction (RT-PCR) and Capillary electrophoresis technology.Data from the assay component ATG_FXR_TRANS was analyzed into 1 assay endpoint. This assay endpoint, ATG_FXR_TRANS, was analyzed in the positive analysis fitting direction relative to DMSO as the negative control and baseline of activity. Using a type of inducible reporter, measures of mRNA for gain-of-signal activity can be used to understand the reporter gene at the transcription factor-level as they relate to the gene NR1H4. Furthermore, this assay endpoint can be referred to as a primary readout, because this assay has produced multiple assay endpoints where this one serves a reporter gene function. To generalize the intended target to other relatable targets, this assay endpoint is annotated to the nuclear receptor intended target family, where the subfamily is non-steroidal.
Human liver HepG2 cells are transiently transfected with multiple reporter transcription units (MRTUs) in 6-well plates using FuGene 6 reagent (Roche; 3 ml FuGene/1 mg DNA). The MRTU constructs are regulated by a cis-regulating element (promoter). […] A major difference between the CIS and TRANS system is that in CIS activities of endogenous TFs are measured, whereas the TRANS assay evaluates changes in activities of exogenous, chimeric NR-Gal4 proteins. […] At the end of 24 hour incubation, total RNA was isolated using TriZol reagent (Invitrogen). The isolated RNA is then reverse-transcribed using oligo(dT) primer and Mo-MLV reverse transcriptase (Invitrogen) with DNAse I (Ambion) treatment for 30 min. The one-tenth of the produced cDNA was amplified by PCR using Taq DNA polymerase (Invitrogen) and two reporter sequence-specific primers. The PCR products were fluorescently labeled by primer extension with 6-arboxyfluorescein (6-FAM) 5'-labeled reporter sequence-specific primer (2 min at 95 C, 20 s at 68 C and 10 min at 72 C) and these products were digested with 5U of HpaI (New England Biolabs) for 2h at 37 C. The fragments were purified using Qiaquick PCR columns (Qiagen), analyzed on an ABI 3130xL genetic analyzer (Applied Biosystems) with peak positions identified by using a set of X-rhodamine (ROX)-labeled MapMarker1000 molecular weight standards (BioVentures). The raw capillary electrophoresis data was processed using Attagraph software (Attagene).

Compound	AC50	outcome
Nc1cc(Cl)c(-c2cc(Cl)c(N)cc2Cl)cc1Cl	11.1 µM (active)	
O=C(CC(=O)C(F)(F)C(F)(F)C(F)(F)F)c1cccs1		inactive
O=C(O)CCC(F)(F)C(F)(F)C(F)(F)C(F)(F)C(F)(F)C(F)(F)F		inactive
C=CC(=O)OCCN(CC)CC		inactive
FC(F)(F)C1(F)C(F)(F)C(F)(F)C(F)(F)C1(F)F		inactive
C=CC(=C)CC/C=C(\C)CCC=C(C)C		inactive
O=C(C=C(O)C(F)(F)F)C(F)(F)F		inactive
O=C(O)C(F)(F)OC(F)(F)C(F)(F)OC(F)(F)C(F)(F)OC(F)(F)C(F)(F)C(F)(F)C(F)(F)F	27 µM (active)	inactive
O=C(O)CCC(F)(F)C(F)(F)C(F)(F)C(F)(F)C(F)(F)F		inactive
CCc1ccccc1O		inactive
O=C1Cc2ccccc2N1c1c(Cl)cccc1Cl		inactive
Brc1cc(Br)c(Oc2c(Br)cc(Br)c(Br)c2Br)cc1Br		inactive
C=Cc1ccc(O)c(OC)c1		inactive
OCC(F)(F)C(F)(F)C(F)(F)C(F)(F)C(F)(F)C(F)(F)C(F)(F)C(F)(F)C(F)(F)C(F)(F)C(F)(F)F		inactive
CC[N+](CC)(CC)Cc1ccccc1		inactive
O=S(=O)(O)C(F)(F)C(F)(F)C(F)(F)C(F)(F)C(F)(F)C(F)(F)C(F)(F)C(F)(F)C(F)(F)C(F)(F)F		inactive
FC(F)(F)C1(F)C(F)(F)C(F)(F)C(F)(F)C(F)(C(F)(F)F)C1(F)F (stereo not given)		inactive
c1cc2cccc3c4cccc5cccc(c(c1)c23)c54		inactive
O=C1C=CC(=O)N1c1cccc(N2C(=O)C=CC2=O)c1		inactive
CCCCCc1ccc(O)cc1		inactive

Compound	AC50	outcome
O=C(O)c1cccc(C(=O)O)n1		inactive
CC1CNCC(C)O1 (stereo not given)		inactive
O=S(=O)(O)c1ccccc1		inactive
CCOC(=O)c1nc(C(Cl)(Cl)Cl)n(-c2ccc(Cl)cc2Cl)n1		inactive
CC(C)(C)C1CCCCC1O (stereo not given)		inactive
Nc1ccc(O)c(C(=O)O)c1		inactive
OCCN1CN(CCO)CN(CCO)C1		inactive
Brc1ccc(Oc2ccc(Br)cc2Br)cc1		inactive
COC(O)c1ccccc1 (stereo not given)		inactive
Cc1ccc(C(=O)c2ccccc2)cc1		inactive
O=C(O)CN(CCCN(CC(=O)O)CC(=O)O)CC(=O)O		inactive
CC1=NN(c2ccccc2)C(=O)C1		inactive
Nc1ccn([C@@H]2O[C@H](CO)[C@@H](O)C2O)c(=O)n1 (stereo not given in full)		inactive
O=C1OC(=O)C(F)(F)C1(F)F		inactive
CCCCCCc1ccc(N)cc1		inactive
O=P(O)(O)CCC(F)(F)C(F)(F)C(F)(F)C(F)(F)C(F)(F)C(F)(F)C(F)(F)C(F)(F)F		inactive
CC(=O)CC(C)C		inactive
CCCCc1ccc2ccccc2c1S(=O)(=O)O		inactive
CC(=O)Nc1ccc(S(N)(=O)=O)cc1		inactive

Source: PubChem BioAssay (EPA / NIEHS)
